Where “and” joins values, the source holds several entries; their conditions need not be identical. Equal entries are not always repeated. Screen size: about 5,500 compounds; about 2,000 (36%) were called active. Another 18% or so got no clear call; they are omitted. Rule as the data show it: active = normalized growth mostly below about 0.91 (no sharp cut-off); inconclusive = no clear call, values can overlap the other calls; inactive = mostly above about 0.92. Some of the results follow.
Test: chemical genetic growth profiling, strain panel (AID 1159580);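 also: tested at 20 µM; growth read once vehicle control cultures reached saturation at 30 °C; 1 = growth at the plate median or of vehicle wells; lower values mean less growth of the strain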
Conditions: S. cerevisiae deletion strains, growth OD

Measured: normalized growth

CCC1(c2ccc(N)cc2)CCC(=O)NC1=O (configuration not stated)
active: locus YGL240W, strain doc1, stronger effect = lower value 0.876
inactive: locus YAL021C, strain ccr4, stronger effect = lower value 0.981 | locus YAL026C, strain drs2, stronger effect = lower value 0.971 | locus YAL030W, strain snc1, stronger effect = lower value 0.969 | locus YAL040C, strain CLN3, stronger effect = lower value 0.987 | locus YBL061C, strain skt5, stronger effect = lower value 0.968 | locus YBR009C, strain hhf1, stronger effect = lower value 0.984 | locus YBR021W, strain FUR4, stronger effect = lower value 1.01 | locus YBR023C, strain chs3, stronger effect = lower value 0.979 | locus YBR171W, strain sec66, stronger effect = lower value 0.957 | locus YBR229C, strain ROT2, stronger effect = lower value 0.995 | locus YBR231C, strain swc5, stronger effect = lower value 0.943 | locus YBR279W, strain paf1, stronger effect = lower value 0.988 | locus YCL011C, strain gbp2, stronger effect = lower value 0.984 | locus YCL016C, strain dcc1, stronger effect = lower value 0.994 | locus YCL029C, strain bik1, stronger effect = lower value 1 | locus YCL069W, strain vba3, stronger effect = lower value 0.956 | locus YCR088W, strain abp1, stronger effect = lower value 0.974 | locus YDL005C, strain med2, stronger effect = lower value 0.955 | locus YDL035C, strain GPR1, stronger effect = lower value 1.04 | locus YDL040C, strain nat1, stronger effect = lower value 0.978 | locus YDL074C, strain BRE1, stronger effect = lower value 0.994 | locus YDL101C, strain DUN1, stronger effect = lower value 1.01 | locus YDL134C, strain PPH21, stronger effect = lower value 1.02 | locus YDL185W, strain tfp1, stronger effect = lower value 1.01 | locus YDL192W, strain arf1, stronger effect = lower value 0.996 | locus YDR001C, strain nth1, stronger effect = lower value 0.96 | locus YDR069C, strain doa4, stronger effect = lower value 0.962 | locus YDR101C, strain arx1, stronger effect = lower value 1.01 | locus YDR137W, strain rgp1, stronger effect = lower value 1.06 | locus YDR150W, strain NUM1, stronger effect = lower value 1 | locus YDR159W, strain sac3, stronger effect = lower value 0.979 | locus YDR162C, strain NBP2, stronger effect = lower value 1.03 | locus YDR195W, strain ref2 0.926 | locus YDR297W, strain sur2, stronger effect = lower value 0.973 | locus YDR318W, strain mcm21, stronger effect = lower value 0.991 | locus YDR334W, strain swr1, stronger effect = lower value 0.964 | locus YDR335W, strain msn5, stronger effect = lower value 0.959 | locus YDR363W, strain ESC2, stronger effect = lower value 1.01 | locus YDR388W, stronger effect = lower value 0.999 | locus YDR392W, strain spt3, stronger effect = lower value 1.02 | locus YDR502C, strain sam2, stronger effect = lower value 0.999 | locus YEL003W, strain gim4, stronger effect = lower value 0.957 | locus YEL037C, strain rad23, stronger effect = lower value 0.951 | locus YEL061C, strain CIN8 (second series), stronger effect = lower value 0.961 | locus YEL061C, strain CIN8, stronger effect = lower value 1.01 | locus YER002W, strain NOP16, stronger effect = lower value 0.977 | locus YER015W, strain faa2, stronger effect = lower value 0.966 | locus YER016W, strain bim1, stronger effect = lower value 0.987 | locus YER110C, stronger effect = lower value 0.993 | locus YER111C, strain swi4, stronger effect = lower value 0.968 | locus YER155C, strain BEM2 (second series), stronger effect = lower value 0.878 | locus YER155C, strain BEM2, stronger effect = lower value 0.999 | locus YER167W, strain BCK2, stronger effect = lower value 1 | locus YFR010W, strain ubp6, stronger effect = lower value 0.945 | locus YGL078C, strain dbp3, stronger effect = lower value 0.992 | locus YGL086W, strain mad1, stronger effect = lower value 0.994 | locus YGL167C, strain pmr1, stronger effect = lower value 0.961 | locus YGL173C, strain kem1, stronger effect = lower value 0.936 | locus YGL227W, strain vid30, stronger effect = lower value 0.976 | locus YGL248W, strain PDE1, stronger effect = lower value 0.999 | locus YGL253W, strain hxk2, stronger effect = lower value 0.967 | locus YGR078C, strain PAC10, stronger effect = lower value 0.997 | locus YGR135W, strain pre9, stronger effect = lower value 0.991 | locus YGR252W, strain gcn5, stronger effect = lower value 0.992 | locus YHR013C, strain ard1, stronger effect = lower value 0.956 | locus YHR027C, strain rpn1, stronger effect = lower value 0.981 | locus YHR030C, strain SLT2, stronger effect = lower value 1 and 0.997 | locus YHR079C, strain IRE1 (second series), stronger effect = lower value 0.995 | locus YHR079C, strain IRE1, stronger effect = lower value 1.04 | locus YHR094C, strain hxt1, stronger effect = lower value 0.995 | locus YHR129C, strain ARP1, stronger effect = lower value 0.999 | locus YHR142W, strain chs7, stronger effect = lower value 0.932 | locus YHR200W, strain rpn10, stronger effect = lower value 0.999 | locus YIL066C, strain RNR3, stronger effect = lower value 1.03 | locus YIL073C, strain SPO22, stronger effect = lower value 1.03 | locus YIL125W, strain kgd1, stronger effect = lower value 0.998 | locus YIR030C, strain dcg1, stronger effect = lower value 0.995 | locus YJL092W, strain hpr5, stronger effect = lower value 0.952 | locus YJL095W, strain BCK1 (second series), stronger effect = lower value 0.97 | locus YJL095W, strain BCK1, stronger effect = lower value 0.995 and 1.03 | locus YJL115W, strain asf1, stronger effect = lower value 0.949 | locus YJL129C, strain trk1, stronger effect = lower value 0.928 | locus YJL134W, strain LCB3, stronger effect = lower value 1 | locus YJL154C, strain vps35, stronger effect = lower value 0.967 | locus YJL164C, strain tpk1, stronger effect = lower value 0.998 | locus YJL166W, strain qcr8, stronger effect = lower value 0.913 | locus YJL168C, strain set2, stronger effect = lower value 0.988 | locus YJL187C, strain SWE1 (second series), stronger effect = lower value 0.993 | locus YJL187C, strain SWE1, stronger effect = lower value 0.959 | locus YJR043C, strain POL32, stronger effect = lower value 1.02 | locus YJR066W, strain TOR1, stronger effect = lower value 0.973
